In the library only some 7.4% were active in any assay of this set; here they are far more common.
D1 mod: D1 CRE-luciferase signal change, two-sided – cell-based, HEK293 D1, dopamine EC30, D1 allosteric modulator project, primary screen. 58,000 compounds, 5.9% hits. B-score at 10 µM. D(1A) dopamine receptor (Homo sapiens), P21728. dopamine EC30 potentiation; actives deviate in either direction;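 active = luminescence count or its row- and column-corrected plate score outside the 99.7% band of the plate's sample wells, on either side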
M1 antagonist: antagonists of rat M1 muscarinic receptor. Muscarinic acetylcholine receptor M1 (Rattus norvegicus), P08482. CHO-M1 cells, Fluo-4 calcium, ACh EC80 antagonist mode; active compounds read low. B-score at 10 µM. 64,000 compounds, 3.4% hits;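 active = calcium fluorescence response, raw or row-and-column corrected B-score, differing from the plate sample mean either way at a set confidence level, mostly lower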
hDAT+cocaine: changed hDAT dopamine uptake under cocaine IC80, either direction, primary screen, cocaine antagonist project, cell-based, LLC-PK1 hDAT, [14C]-dopamine uptake, MLSMR; LLC-PK1 hDAT cells, [14C]-dopamine uptake with cocaine IC80; actives deviate in either direction; 110,000 compounds, 1.3% hits; B-score at 10 µM;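 active = Z score or B-score, a plate-position-corrected score, falls beyond the plate's 99.7% confidence bounds, in either direction; inactive = both scores lie inside the 99.7% bounds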
M1 ag: M1 muscarinic receptor agonists, primary screen, CHO-M1 cells, Fluo-4 calcium, agonist mode | Muscarinic acetylcholine receptor M1 | B-score at 10 µM | AID 626, 2007 | 64,000 compounds, 3% hits | Fluo-4 calcium fluorescence; active compounds read high;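 active = fluorescence rise, raw or as B-score row- and column-corrected plate score, outside the 99.7% band of its plate's samples, either direction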
FXIIa inh mix: human factor XIIa inhibitors, primary screen, biochemical, pooled compound mixtures, fluorogenic substrate | purified FXIIa | inhibition, % at 5 µM | 62,000 compounds, 0.2% hits | AID 684, 2007
Target sequence (P00748 20-372 limits assumed): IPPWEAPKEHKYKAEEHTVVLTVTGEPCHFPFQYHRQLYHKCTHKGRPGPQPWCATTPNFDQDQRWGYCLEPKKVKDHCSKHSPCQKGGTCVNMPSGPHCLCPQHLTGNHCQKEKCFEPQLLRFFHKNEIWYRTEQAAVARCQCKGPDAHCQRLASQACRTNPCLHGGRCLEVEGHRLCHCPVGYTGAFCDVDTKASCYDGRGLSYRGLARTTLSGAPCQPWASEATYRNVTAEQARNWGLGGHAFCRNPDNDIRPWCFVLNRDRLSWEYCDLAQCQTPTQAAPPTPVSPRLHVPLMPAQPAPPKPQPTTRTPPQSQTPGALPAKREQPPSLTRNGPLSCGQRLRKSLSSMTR
Target sequence (P00748 373-615 limits assumed): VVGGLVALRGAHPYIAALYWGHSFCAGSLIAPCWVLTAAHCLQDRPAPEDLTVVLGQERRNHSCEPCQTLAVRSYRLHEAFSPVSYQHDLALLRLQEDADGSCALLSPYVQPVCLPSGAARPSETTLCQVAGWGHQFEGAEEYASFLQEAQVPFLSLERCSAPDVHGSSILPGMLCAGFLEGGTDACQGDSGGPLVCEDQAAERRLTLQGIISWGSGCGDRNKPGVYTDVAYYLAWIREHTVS
FXIa mix inh: FXIa protease inhibitors in compound pools, primary screen, biochemical, 10-compound mixtures; Coagulation factor XI (Homo sapiens), P03951; purified FXIa, fluorogenic substrate, pooled mixtures; inhibition, % at 5 µM; 62,000 compounds, 0.19% hits;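 also: each value is inhibition by a whole ten-compound pool holding the compound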
M1 agonist conf: rat M1 muscarinic receptor agonists, confirmation, CHO-M1 cells, Fluo-4 calcium, duplicate retest; shares compounds with M1 ag; Fluo-4 calcium fluorescence, agonist mode; actives lie on both sides; fluorescence change (max-min) at 10 µM; 1,700 compounds, 19% hits; AID 1488, 2009;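 active = fluorescence change differs from the solvent-only DMSO control mean at a set confidence level in both duplicate runs; inconclusive = differs from solvent-only control mean in just one of two runs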;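 also: an EC20 dose of acetylcholine follows compound addition during the same imaging run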
M4 ag counter: agonist activity at rat M4 receptor, confirmation, counter-screen for M1 allosteric modulator project, cell-based, agonist mode | fluorescence change (max-min) at 10 µM | shares compounds with M1 ag | CHO M4/Gqi5 cells, Fluo-4 calcium fluorescence; actives lie on both sides | 1,700 compounds, 9% hits | AID 1741, 2009;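 active = fluorescence change differing from the plate's solvent-only control wells at 99.7% confidence in both duplicates, whether higher or lower; inconclusive = differs from solvent controls in only one of two duplicates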
D1 mod confirm: D1 receptor positive allosteric modulators, retest, confirmation, cell-based, HEK293 D1, CRE-luciferase, duplicate; shares compounds with D1 mod; dopamine EC30 potentiation; active compounds read high; luminescence at 10 µM; 2,200 compounds, 88% hits; AID 642, 2007;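 active = luminescence in either of two replicates above the same-plate mean plus 3 SD of the low-dose dopamine control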
D1 no dopamine: D1 receptor agonism without dopamine, confirmation, mechanism study for D1 allosteric modulator project, cell-based, HEK293 D1, CRE-luciferase, secondary assay 1; shares compounds with D1 mod; luminescence, no dopamine; active compounds read high; luminescence at 10 µM; 1,900 compounds, 0.8% hits; AID 646, 2007; in the data active = luminescence above about 3900
Isoprot counter: counter-screen for D1 modulators: isoproterenol response in HEK293 cells. AID 647. 2,200 compounds, 63% hits. calls only at 10 µM. HEK293 D1 CRE-luciferase, isoproterenol EC30 counter-screen. shares compounds with D1 mod;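 active = luminescence in either replicate above plate mean of wells with a partly effective reference agonist dose plus 3 SD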;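 also: isoproterenol raises cAMP through native beta-adrenoceptor Gs so signal bypasses D1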
A number is an active result. Rule as the data show it, unless noted: active = inhibition above about 20% (passing the limit was not always enough); inactive = the rest.

`CCOC(=O)C1CCN(C(=O)CSCc2nc(-c3ccc(OCC)cc3)oc2C)CC1` gave D1 mod 5.7, M1 antagonist inactive, hDAT+cocaine inactive, M1 ag 5.1, FXIIa inh mix inactive, FXIa mix inh inactive, M1 agonist conf inactive, M4 ag counter inconclusive, D1 mod confirm 12112, D1 no dopamine inactive and Isoprot counter active.
O=C1CC(=O)C(n2cncn2)C(c2ccc(Cl)cc2Cl)C1 (configuration not stated) was read as hDAT+cocaine inactive.
`Cc1c(=O)n(OCc2ccccn2)c2ccccc2[n+]1[O-]` gave D1 mod inactive, M1 antagonist inactive, hDAT+cocaine inactive, M1 ag inactive, FXIIa inh mix inactive and FXIa mix inh inactive.
CCOC(=O)C(NC(=O)c1ccccc1)(N1CCOCC1)C(F)(F)F (configuration not stated) was read as D1 mod inactive, M1 antagonist inactive, hDAT+cocaine inactive, M1 ag inactive, FXIIa inh mix inactive and FXIa mix inh inactive.
For COCCCNC(=O)C(C#N)c1nc2ccccc2nc1N1CCCC1 (configuration not stated) the results were D1 mod 12, M1 antagonist inactive, hDAT+cocaine inactive, M1 ag 340, M1 agonist conf 230, M4 ag counter 749, D1 mod confirm 18008, D1 no dopamine inactive and Isoprot counter active.
For COC(=O)c1cc(OC)c(OC)cc1NC(=O)C1CCC(=O)N1S(=O)(=O)c1ccc(C)cc1 (configuration not stated) the results were D1 mod 9.2, M1 antagonist inactive, hDAT+cocaine inactive, M1 ag -2, FXIIa inh mix inactive, FXIa mix inh inactive, M1 agonist conf inconclusive, M4 ag counter inactive, D1 mod confirm 16888 and Isoprot counter active.
For COc1cc(-c2nnc3n2N=C(c2ccccc2)CS3)cc(OC)c1OC the results were D1 mod 1.9, M1 antagonist inactive, hDAT+cocaine inactive, M1 ag 4.6, FXIIa inh mix inactive, FXIa mix inh inactive, M1 agonist conf inconclusive, M4 ag counter inactive, D1 mod confirm 7188, D1 no dopamine inactive and Isoprot counter active.
`CCOC(=O)C1=C(N)n2c(s/c(=C/c3ccco3)c2=O)=C(C(=O)OC)C1c1ccco1` (configuration not stated) gave D1 mod inactive, M1 antagonist inactive, hDAT+cocaine inactive, M1 ag inactive, FXIIa inh mix inactive and FXIa mix inh inactive.
For CCOc1ccc(-c2nc(CSCC(=O)N3CCN(C(=O)c4ccco4)CC3)c(C)o2)cc1 the results were D1 mod 3.6, M1 antagonist inactive, hDAT+cocaine inactive, M1 ag -3.5, FXIIa inh mix inactive, FXIa mix inh inactive, M1 agonist conf inconclusive, M4 ag counter inactive, D1 mod confirm inactive, D1 no dopamine inactive and Isoprot counter active.
Screening Nc1c(C(=O)OCC2CCCO2)c2nc3ccccc3nc2n1-c1ccc2c(c1)OCCO2 (configuration not stated) returned D1 mod 5.1, M1 antagonist inactive, hDAT+cocaine inactive, M1 ag 5.9, FXIIa inh mix inactive, FXIa mix inh inactive, M1 agonist conf inactive, M4 ag counter inconclusive, D1 mod confirm inactive and Isoprot counter inactive.
Screening Cc1nn(Cc2ccc(Cl)cc2)c(C)c1NC(=O)c1cc(-c2ccc3c(c2)OCO3)on1 returned D1 mod inactive, M1 antagonist inactive, hDAT+cocaine inactive, M1 ag inactive, FXIIa inh mix inactive and FXIa mix inh inactive.
For O=c1ncn(-c2cccc(F)c2)c2ncccc12 the results were hDAT+cocaine inactive.
For CCOc1ccc(-c2noc(CCCC(N)=O)n2)cc1OC the results were hDAT+cocaine inactive.
For c1cncc(-c2nc(N3CCOCC3)c3ccccc3n2)c1 the results were hDAT+cocaine inactive.
c1ccc(Cn2c(-c3ccco3)nc3nc4ccccc4nc32)cc1 was read as D1 mod 3.5, M1 antagonist inactive, hDAT+cocaine inactive, M1 ag 3.7, FXIIa inh mix inactive, FXIa mix inh inactive, M1 agonist conf inconclusive, M4 ag counter inconclusive, D1 mod confirm 7452, D1 no dopamine inactive and Isoprot counter active.
Screening CC(=O)c1sc2nc(-c3cccs3)cc(C(F)(F)F)c2c1N returned D1 mod 5.9, M1 antagonist inactive, hDAT+cocaine inactive, M1 ag 98, FXIIa inh mix inactive, FXIa mix inh inactive, M1 agonist conf 123, M4 ag counter inactive, D1 mod confirm 12244, D1 no dopamine inactive and Isoprot counter active.
CCc1nc2ccccc2n(CC)c1=O was read as D1 mod 4.2, M1 antagonist inactive, hDAT+cocaine inactive, M1 ag 13, FXIIa inh mix inactive, FXIa mix inh inactive, M1 agonist conf inactive, M4 ag counter inactive, D1 mod confirm 10236, D1 no dopamine inactive and Isoprot counter active.
`O=C(C1CCN(S(=O)(=O)c2cccc3cccnc23)CC1)N1CCn2c1nc1ccccc12` gave D1 mod 4.9, M1 antagonist 6.6, M1 ag 22, FXIIa inh mix inactive, FXIa mix inh inactive, M1 agonist conf inactive, M4 ag counter inactive, D1 mod confirm 12004, D1 no dopamine inactive and Isoprot counter active.
`COc1ccc2c(c1OC)C(=O)N(c1cccc(C)c1)C2` gave D1 mod inactive, M1 antagonist inactive, hDAT+cocaine inactive, M1 ag inactive, FXIIa inh mix inactive and FXIa mix inh inactive.

Assay outcomes as filed in PubChem BioAssay.
